# A selection: hits, their analogues and other compounds. The true share with any hit is near 4%.
# RecA intein inh: Mtb RecA intein splicing inhibitors, primary screen, biochemical, fluorescence, HTS; cell-free RecA intein splicing; inhibition, % (test concentration not listed); 290,000 compounds, 0.75% hits; in the data active means inhibition above about 30%
# Rv3671c protease: Rv3671c serine protease inhibitors, primary screen, biochemical, fluorescence polarization, M. tuberculosis H37Rv; P9WHR9; inhibition, % at 5.96 µM; 320,000 compounds, 0.048% hits; AID 2606, 2010; in the data active means inhibition above about 38%;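 further: extracellular domain of Rv3671c used as enzyme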
# GDH-TPI counter-1: GDH-TPI coupling enzyme inhibitors, primary screen, artefact control for M. tuberculosis FBA inhibitor project, biochemical, absorbance, full deck. 360,000 compounds, 1.2% hits. AID 588335, 2011. GDH-TPI coupled enzyme counterscreen, NADH absorbance. inhibition, % at 4.8 µM; in the data active means inhibition above about 30%
# Mtb FBA inh: Mtb FBA enzyme inhibitors, primary screen, biochemical, fluorescence, strain H37Rv. 360,000 compounds, 2.3% hits. Fructose-bisphosphate aldolase (Mycobacterium tuberculosis (strain ATCC 25618 / H37Rv)), …. inhibition, % at 1 µM. purified M. tuberculosis FBA, fluorescence read-out
# Target sequence (P9WQA3 whole entry, looked up): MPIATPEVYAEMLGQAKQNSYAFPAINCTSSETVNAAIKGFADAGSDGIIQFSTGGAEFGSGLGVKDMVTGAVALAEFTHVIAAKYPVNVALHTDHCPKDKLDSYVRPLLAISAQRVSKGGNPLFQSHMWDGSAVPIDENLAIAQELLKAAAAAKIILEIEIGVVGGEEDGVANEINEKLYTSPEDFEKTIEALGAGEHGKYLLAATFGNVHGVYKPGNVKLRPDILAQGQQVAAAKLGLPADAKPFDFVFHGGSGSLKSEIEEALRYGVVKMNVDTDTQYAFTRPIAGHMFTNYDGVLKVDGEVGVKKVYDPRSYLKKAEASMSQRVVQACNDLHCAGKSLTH
# Mtb bLac sens: beta-lactam sensitization of Mtb H37Rv, H37Rv. M. tuberculosis H37Rv growth with meropenem, percent inhibition. inhibition, % at 25 µM. 330,000 compounds, 0.27% hits. AID 434955, 2010; call rule not given here;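 further: growth measured after seven days incubation then overnight dye step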
# Mtb UGM inh: M. tuberculosis UGM enzyme inhibitors, primary screen, biochemical, fluorescence polarization, single point; UDP-galactopyranose mutase (Mycobacterium tuberculosis (strain ATCC 25618 / H37Rv)), …; purified UGM, fluorescence polarization probe displacement; inhibition, % at 10 µM; 320,000 compounds, 0.06% hits; AID 504406, 2011; in the data active means inhibition above about 10%, passing the limit was not always enough
# Mtb FBA inh conf: M. tuberculosis aldolase blockers, biochemical, fluorescence, strain H37Rv, confirmation. shares compounds with Mtb FBA inh. purified M. tuberculosis FBA, fluorescence read-out. inhibition, % at 1 µM. 5,600 compounds, 78% hits. AID 651616, 2012
# GDH-TPI counter-2: GDH-TPI coupling enzyme inhibitors, artefact control for M. tuberculosis FBA inhibitor project, biochemical, fluorescence, high throughput; inhibition, % at 1 µM; 5,600 compounds, 81% hits; AID 652141, 2013; GDH-TPI coupled enzyme counterscreen; shares compounds with Mtb FBA inh; in the data active means inhibition above about 10%
# Hits are given with their value; n = inactive; x = not tested or not shown; + = active, no number. Unless noted, no stated cut-off is given here; in the data, active means inhibition above about 27%; inactive means the rest.
SMILES,RecA intein inh,Rv3671c protease,GDH-TPI counter-1,Mtb FBA inh,Mtb bLac sens,Mtb UGM inh,Mtb FBA inh conf,GDH-TPI counter-2
CCOc1ccccc1-c1nc(-c2ccncc2)no1,n,n,n,n,n,n,x,x
Cc1ccccc1N(C(=O)c1snc(C(N)=O)c1N)C(C(=O)NC1CCCC1)c1ccco1 (centres undefined),n,x,n,37.0,x,x,134.0,98.4
CC(C)n1ncc2c(C(=O)N3CCN(Cc4ccc(Br)s4)CC3)cc(C3CC3)nc21,x,n,n,n,n,n,x,x
CCCCN(C(=O)CC1OC(=O)c2ccccc21)c1c(N)n(CCCC)c(=O)[nH]c1=O (centres undefined),n,n,n,n,n,n,x,x
C[C@H](CO)N1C[C@H](C)[C@@H](CN(C)S(C)(=O)=O)Oc2ccc(NC(=O)CCC(F)(F)F)cc2C1=O,x,n,n,n,n,n,x,x
COc1ccccc1CNC(=O)c1ccccc1NS(C)(=O)=O,n,n,n,29,n,x,102,80
COc1ccc2ccccc2c1C1NC(=O)c2ccccc2N1 (centres undefined),x,x,n,44,x,x,102,74
O=c1oc2c3c4c(cc2c2c1CCC2)OCCN4CCC3,x,n,n,97.3,n,n,79.5,58.2
CCN(CC)CCCNC(=O)c1ccccc1C,n,n,n,n,n,n,x,x
CCCn1nc2cc(C(=O)NCCc3ccc(C)cc3)ccc2c1OCC,n,n,n,55,n,n,64,67
COc1ccc(OCC(=O)N/N=C2\CCCCc3ccccc32)cc1,n,n,n,n,n,n,x,x
CN(C)C(=O)C1Cc2ccccc2CN1S(=O)(=O)c1ccc(F)cc1 (centres undefined),n,n,n,n,n,n,x,x
Cn1cnc([N+](=O)[O-])c1Sc1ccc(Br)cc1,n,n,n,n,n,n,x,x
COc1ccc(OC)c(/C=N/NC(=O)c2c(C)nc3ccc(C)cn23)c1,n,n,n,78,n,n,105,88
CCOC(=O)C1=C(C)OC(N)=C(C#N)C1c1cc2c(cc1[N+](=O)[O-])OCO2 (centres undefined),n,n,n,33,n,n,42,26
CCc1ccc(N(CC(=O)NC(C)C)C(=O)CCC(=O)Nc2nccs2)cc1,n,n,n,n,n,n,x,x
CN1C(=O)c2ccccc2N(C)C1c1cccs1 (centres undefined),n,n,n,36.0,n,n,199.6,136.3
O=C(CNc1cccc2ccccc12)c1ccc([N+](=O)[O-])cc1,n,n,n,28,n,n,56,36
O=C(Nc1ccncc1)c1cc(S(=O)(=O)N2CCOCC2)ccc1Cl,n,n,n,97,n,n,+,+
CSCCC(NC(=O)c1ccccc1)C(=O)O (centres undefined),n,n,n,42,n,n,x,+
O=C(Cn1c(=O)oc2cc(S(=O)(=O)N3CCCC3)ccc21)Nc1ccccn1,x,x,n,n,x,x,x,x
Cc1cc(C(=O)COc2ccc(F)cc2Br)c(C)n1C1CC1,x,x,n,n,x,x,x,x
CCc1nc(N2CCN(C(C)=O)CC2)c(C#N)c2c1COC(C)(C)C2,n,n,n,36.0,n,n,n,n
CN(C)S(=O)(=O)c1ccc(C(=O)OCc2nnc(-c3ccccc3)o2)cc1,n,n,n,n,n,n,x,x
Cc1ccc(N=C2NC(=O)/C(=C/c3cccnc3)S2)cc1C,n,n,n,n,n,n,x,x
SMILES,RecA intein inh,Rv3671c protease,GDH-TPI counter-1,Mtb FBA inh,Mtb bLac sens,Mtb UGM inh,Mtb FBA inh conf,GDH-TPI counter-2
CCOC(=O)C1CCCN(C(=O)c2cncc(Br)c2)CC1 (centres undefined),x,x,n,n,x,x,x,x
Cc1ccc(C(C(=O)NCC2CCCO2)N(C(=O)c2snc(C(N)=O)c2N)c2ccccc2F)o1 (centres undefined),n,n,n,33.2,n,n,58.8,39.2
CC1(c2cccc(Br)c2)NC(=O)N(CC(=O)Nc2ccc3c(c2)OCCO3)C1=O (centres undefined),x,n,n,n,n,n,x,x
CCN(CC)S(=O)(=O)c1ccc2c(c1)N(CC(=O)N1CCC(C(N)=O)CC1)C(=O)CO2,n,n,n,n,n,n,x,x
CC(Oc1ccc(Br)cc1)C(=O)Nc1ccc(S(=O)(=O)N(C)C2CCN(C)CC2)cc1 (centres undefined),n,n,n,n,n,n,x,x
Nc1c2c(nc3ccccc13)N(c1ccccc1)CC2,n,n,n,n,n,n,x,x
N=c1c(C(=O)NCc2ccc3c(c2)OCO3)cc2c(=O)n3ccccc3nc2n1CC1CCCO1 (centres undefined),n,n,n,n,n,n,x,x
N=C(N)SCc1nc2ccccc2c(=O)n1-c1ccccc1,n,n,n,n,n,n,x,x
Cc1cccc2[nH]c3c(N4CCC5(CC4)OCCO5)ncnc3c12,n,n,31,41,n,n,68,52
C[C@]12c3[nH]c4cc(-c5ccco5)ccc4c3CCN1C(=O)[C@@H](CC(=O)NCc1ccco1)C[C@@H]2C(=O)N1CCOCC1,x,x,n,31,x,x,174,148
O=C(NCCc1ccc(Cl)cc1)c1ccc(S(=O)(=O)N2CCCC2)cc1,n,n,n,n,n,n,x,x
Cn1ccnc1-c1ccc(-c2nccn2C)cc1,x,n,n,52,n,n,+,186
CCCCNC(=O)C(NC(=O)c1cccnc1)C(=O)c1ccccc1 (centres undefined),x,x,x,n,x,x,x,x
Cc1nc2scc(-c3cccs3)c2c(=O)[nH]1,n,n,n,n,n,n,x,x
COc1c(F)cc2[nH]c3c(c2c1F)CCNC3=O,n,n,n,38,n,n,+,176
CCOC(=O)c1sc2nc(N3CCOCC3)c3c(c2c1N)CC(C)(C)N(C)C3,n,n,n,59,n,n,n,n
CC1CCCCN1C(=S)Nc1ccc2nc3n(c(=O)c2c1)CCCCC3 (centres undefined),n,n,n,29.9,n,n,44.8,38.8
